# Hit rate of the full screen: of about 310,000 compounds, about 14,000 (4.5%) showed an effect of 50% or more. Effects have a minus sign here. Shown is part of a subset that was picked to be rich in strong results.
# Biological target: human ether-à-go-go-related gene (hERG) potassium channel (human, UniProt Q12809)
# Experiment: primary screen, population patch clamp on CHO cells stably expressing hERG; higher = less effect of the substance
# 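Note: peak tail current of the secondary pulse compared with the same well before compound.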
# Chain of human ether-à-go-go-related gene (hERG) potassium channel (Q12809 whole entry, looked up): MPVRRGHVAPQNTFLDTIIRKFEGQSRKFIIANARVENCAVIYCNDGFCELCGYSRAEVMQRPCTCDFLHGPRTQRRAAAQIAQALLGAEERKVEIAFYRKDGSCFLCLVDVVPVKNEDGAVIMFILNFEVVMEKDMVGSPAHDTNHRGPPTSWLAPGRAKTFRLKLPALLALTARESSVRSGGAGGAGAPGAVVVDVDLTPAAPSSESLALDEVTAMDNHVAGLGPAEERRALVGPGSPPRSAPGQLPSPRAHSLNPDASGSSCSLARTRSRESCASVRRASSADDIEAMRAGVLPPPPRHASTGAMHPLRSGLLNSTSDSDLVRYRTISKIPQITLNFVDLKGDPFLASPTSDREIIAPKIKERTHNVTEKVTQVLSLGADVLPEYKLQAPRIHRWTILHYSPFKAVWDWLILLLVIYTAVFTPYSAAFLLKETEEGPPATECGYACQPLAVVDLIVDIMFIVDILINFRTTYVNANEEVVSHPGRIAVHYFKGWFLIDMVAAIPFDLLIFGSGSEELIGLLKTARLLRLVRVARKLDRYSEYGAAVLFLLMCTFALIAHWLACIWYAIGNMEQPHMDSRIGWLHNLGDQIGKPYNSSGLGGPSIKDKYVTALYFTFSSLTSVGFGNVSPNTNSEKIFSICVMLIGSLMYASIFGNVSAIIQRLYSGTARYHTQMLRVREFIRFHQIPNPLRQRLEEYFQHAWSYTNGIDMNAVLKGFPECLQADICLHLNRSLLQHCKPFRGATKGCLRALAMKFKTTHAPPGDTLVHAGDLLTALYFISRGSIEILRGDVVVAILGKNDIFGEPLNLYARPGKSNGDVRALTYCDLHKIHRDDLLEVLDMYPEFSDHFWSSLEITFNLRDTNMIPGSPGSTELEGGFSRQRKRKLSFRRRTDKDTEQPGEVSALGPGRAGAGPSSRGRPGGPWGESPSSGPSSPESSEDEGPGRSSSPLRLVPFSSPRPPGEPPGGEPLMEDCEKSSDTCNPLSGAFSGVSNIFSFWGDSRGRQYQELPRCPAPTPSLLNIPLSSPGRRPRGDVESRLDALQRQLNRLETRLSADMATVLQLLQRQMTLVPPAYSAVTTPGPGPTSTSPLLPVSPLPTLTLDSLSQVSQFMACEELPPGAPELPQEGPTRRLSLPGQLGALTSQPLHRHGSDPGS
row,Structure (SMILES),"hERG current change (%, negative = inhibition) at 10uM [%]"
1,Cc1ccc(C(=O)NCCNC(=O)COc2ccccc2Cl)cn1,6.95
2,CC(C)n1c(SCc2ccc(Cl)cc2)nc2c1c(=O)[nH]c(=O)n2C,18.5
3,CCCCNC(=O)N(O)C1N(CCCC)C(=O)N(CC(=O)OC)C1(C)C (stereo not shown),20
4,Cc1cc(C)n(CCNC(=O)c2cc(COc3ccc4ncccc4c3)on2)n1,-3.15
5,CCCCN1C2=NC(c3ccccc3)CN2c2ccccc21.Cl (stereo not shown),-69
6,COc1cc(OC)c(S(=O)(=O)NC(C)C)cc1S(=O)(=O)NC(C)C,2.64
7,O=c1c2ccccc2nc(/C=C/c2ccccn2)n1-c1ccccc1,10.9
8,O=C(CN1C(=O)S/C(=C\c2cccs2)C1=O)Nc1ccc(O)cc1C(=O)O,8.88
9,COc1cc(/C=N/NC(=O)CCc2n[nH]c(=O)[nH]c2=O)ccc1O,-0.627
10,Cc1noc(C)c1COc1ccccc1C(=O)N1CCN(S(=O)(=O)c2ccccc2F)CC1,-19.2
11,CCOC(=O)C1CCN(C(=O)CNC(=O)c2nn(-c3ccc(OC)c(OC)c3)c(=O)c3ccccc23)CC1,-2.02
12,O=C(CNCc1cccs1)Nc1cc(S(=O)(=O)N2CCCC2)ccc1Cl,-52
13,CCN(CC)C(=O)c1ccc2c(c1)C1C(Cl)C(Sc3ccccc3[N+](=O)[O-])CC1C(C(=O)O)N2 (stereo not shown),-59.3
14,CCOc1ccc(NC(=O)Cn2nc(C(N)=O)c3ccccc3c2=O)cc1S(=O)(=O)N1CCCC1,0.537
15,Cc1cc(C(c2nnnn2Cc2ccccc2)N2CCOCC2)c(C)n1-c1ccc2c(c1)OCO2 (stereo not shown),-32.1
16,COc1ccc(-c2nnn(Cc3nn[nH]n3)n2)cc1OC,3.25
17,CC[C@H](C)[C@@H](NC(=O)O[C@@H]1C(=O)c2cc(OC)ccc2O[C@H]1c1ccc(OC)c(Br)c1)C(=O)OC,-1.62
18,COc1cc(OC)cc(C(=O)N2CCN(C(=O)c3cccc(F)c3)CC2)c1,-3.19
19,Cl.Fc1ccc(CCNCc2cccc(Cl)c2)cc1,-16.5
20,CC(C)(C)Nc1nc(-c2ccccn2)nc2ccccc12,-69.8
21,CCc1nc2ccc(C(=O)N3CCN(c4ccccc4)CC3)cc2nc1CC,-5.04
22,O=C(CN1CCCC1)N1CCCc2ccccc21.O=C(O)C(=O)O,13.8

row,Structure (SMILES),"hERG current change (%, negative = inhibition) at 10uM [%]"
1,CCO[C@@H]1OC(C(=O)N2CCN(C)CC2)=C[C@H](c2ccc(C(F)(F)F)cc2)[C@H]1CCCO,-1.51
2,COc1ccc(C2NC(C(=O)O)CS2)cc1COCC(F)(F)F (stereo not shown),3.38
3,Cc1cc(C)c2c(C)c(C(=O)Nc3c(C)n(C)n(-c4ccccc4)c3=O)oc2c1,-16.7
4,CCn1c(=O)c(C(=O)NNC(=O)c2cccc(Cl)c2)c(O)c2ccccc21,32.4
5,O=C(CSc1nnc(-c2ccccc2Cl)o1)Nc1ccccn1,14.9
6,CCN1CCN(c2ccc(S(=O)(=O)N3CCCCC3)cc2NC(=O)c2ccc(F)cc2)CC1,-56.5
7,N#CC[C@H](Cc1ccccc1)N1CCN(CCc2ccccc2)CCC1=O,16.5
8,CCOC(=O)c1oc2ccc(CNC(C)(C)C)c(Cl)c2c1C.O=C(O)C(=O)O,-5.61
9,Cc1ccc(NCC(=O)N/N=C\c2cccc(O)c2)cc1,1.98
10,Cc1[nH]c2ccccc2c1CN1CCN(c2ccccn2)CC1,-52.7
11,O=C(Cc1ccc(Br)cc1)NC1CCN(Cc2ccccc2)CC1,-56
12,CN1CCN(C(=O)CCCOc2ccc(Cl)cc2Cl)CC1,-61.6
13,Cc1ccc(NS(=O)(=O)c2ccc(C3CCCCC3)cc2)cc1,-10.3
14,COc1ccc(NC(C)=O)cc1CNC(=O)CN1CCOCC1,19.1
15,COC(=O)C1=CO[C@@H](C)[C@H]2CN3CC[C@]4(C(=O)Nc5ccccc54)[C@@H]3C[C@H]12,15.5
16,O=C(C1CCN(c2ncnc3c2sc2cccc(F)c23)CC1)N1CCOCC1,-27.8
17,Cc1c(NC(=S)/C=C2\N(C)c3ccccc3C2(C)C)c(=O)n(-c2ccccc2)n1C,0.171
18,CCOc1ccc(C(=O)OCC(=O)NCCNC(=O)COC(=O)c2ccc(OCC)cc2)cc1,13.8
19,O=C(c1cc2ccccc2oc1=O)N1CCN(CCc2ccccc2)CC1,-71.8
20,COC(=O)c1ccc(NC(=O)CCc2nnc3ccc(NCc4ccco4)nn23)cc1,18.4
21,Cc1oc(-c2cccc(Cl)c2)nc1CN1CCC(C(=O)NCCCN2CCCC2=O)CC1,-38
22,COCCCN(C(=S)Nc1cc(Cl)cc(Cl)c1)C(C)c1ccccn1 (stereo not shown),-38.8

row,Structure (SMILES),"hERG current change (%, negative = inhibition) at 10uM [%]"
1,COCCCNC(=S)Nc1ccc(C)cc1[N+](=O)[O-],1.51
2,COc1ccc(C(CC(=O)N2CCOCC2)c2c(OC)cc(OC)c3c(-c4ccccc4)cc(=O)oc23)cc1 (stereo not shown),12
3,Cc1ccc(NC(=O)C/C(N)=N/OC(=O)Nc2ccc(C)c(Cl)c2)cc1,4.56
4,Cl.c1ccc(CCNCc2ccccc2)cc1,-9.4
5,CCN1CCN(c2ccc(S(=O)(=O)N3CCCCC3)cc2NC(=O)c2cccc(Cl)c2)CC1,-34.6
6,Cc1ccc(NC(=O)Cn2ccc([N+](=O)[O-])n2)cc1C,14.2
7,COc1ccc(OCC(O)CNC(=O)Nc2cc(C)cc(C)c2)cc1 (stereo not shown),0.613
8,O=[N+]([O-])c1ccc(-n2nncc2-c2ccc(Cl)cc2)cc1,-72.7
9,Cc1ccc(CN2CCN(CC(=O)O)C2=O)cc1,41.5
10,COc1ccc(C2=NCC(=O)N(CC(=O)NCc3ccco3)c3sc4c(c32)CCCC4)cc1,-35.7
11,CSc1ccc(CN2CCCC(CO)(Cc3ccccc3)C2)cc1 (stereo not shown),-60.7
12,O=C(COc1ccc(Cl)cc1)Nc1ccc(CN2CCOCC2)cc1,-39.6
13,COc1ccc(CN2CCN(Cc3cc4ccccc4o3)CC2CCO)cc1C (stereo not shown),-40.4
14,CCOc1ccc(CN2CCN(Cc3cc4ccccc4o3)CC2CCO)cc1 (stereo not shown),-80.4
15,O=C(NCCN1CCN(c2ccccc2)CC1)c1cccn2c(=O)c3cc(Cl)ccc3nc12,-45.4
16,CCn1c(SCC(=O)c2ccc(Cl)s2)nnc1-c1cccs1,-35.5
17,CN1CCN(C(=O)c2cc3ccccc3[nH]2)CC1,-3.26
18,CCOC(=O)c1c(C)[nH]c(C)c1S(=O)(=O)N1CCCCC1,15.9
19,CN(C)CCCNc1nc(-c2ccccc2)c2c(c1C#N)CC(C)(C)OC2,-57.4
20,S=C(NCc1ccccn1)Nc1ccccc1,16.3
21,CCCCOc1nc2ccccc2nc1NS(=O)(=O)c1ccc(F)cc1,-5.01
22,COc1ccc(C(=O)C2CCCN(Cc3cnc(N4CCCC4)s3)C2)cc1OC (stereo not shown),-44

row,Structure (SMILES),"hERG current change (%, negative = inhibition) at 10uM [%]"
1,O=C(Nc1cc(C(F)(F)F)ccc1N1CCOCC1)c1ccccc1,12.6
2,CCN(CC)S(=O)(=O)c1ccc(C(=O)OCCNC(=O)c2cccnc2)cc1,-2.68
3,CCN1CCN(c2ccc(NC(=O)c3ccc(F)cc3)cc2Cl)CC1,-75.6
4,Cc1cc(C(=O)C(=O)NC(C)C)c(C)n1-c1ccc([N+](=O)[O-])cc1,-22.8
5,COc1ccc(CN2CCN(c3ccccn3)CC2)cc1OCc1ccccc1,-67.9
6,O=C(O)C(=O)O.O=C(c1cccs1)N1CCN(Cc2cccc([N+](=O)[O-])c2)CC1,-33.1
7,CCOC(=O)c1c(NC(=O)CCS(=O)(=O)c2ccccc2)sc2c1CCN(C)C2.Cl,-52.5
8,COc1ccc(C(CC(=O)Nc2cc(OC)cc(OC)c2)n2cccc2)cc1 (stereo not shown),2.58
9,Cc1ccc2nc(N(CCCN(C)C)C(=O)CS(=O)(=O)c3ccccc3)sc2c1.Cl,-22.7
10,CCCCS(=O)CC(CS(=O)CCCC)OC(=O)c1ccccc1 (stereo not shown),-35.2
11,O=c1[nH]c([N+](=O)[O-])nn1C(c1ccccc1)c1ccccc1,-13.7
12,COc1cccc2sc(N(CCN(C)C)C(=O)c3ccc(S(=O)(=O)N4CCCC4)cc3)nc12.Cl,-31.2
13,CN(c1ccccc1)S(=O)(=O)c1cc(C(=O)NCCCn2ccnc2)ccc1Cl,-60.3
14,CC(Oc1ccccc1F)C(=O)NC1CCS(=O)(=O)C1 (stereo not shown),11
15,O=S(=O)(c1ccccc1)N1CCN(C/C=C/c2ccccc2)CC1,-22
16,COc1ccccc1NC(=S)N(CCN1CCCCCC1)Cc1cccs1,-55.3
17,OCCOc1ccc(C2=NCCO2)cc1,-23.3
18,CC(=O)c1cc(O)c2ccccc2c1O,-2.58
19,Cc1cc(C)n2nc(C(=O)OCC(=O)N3C(C)CCCC3C)nc2n1 (stereo not shown),21.5
20,Cc1nnc(NC(=O)c2cc(S(=O)(=O)N3CCCCC3)ccc2Cl)s1,14.6
21,O=C1C=C(c2cccc(CO)c2)C[C@@H](c2ccc(Cl)cc2)C1,-54.5
22,COC(=O)C1CCN(CCCOc2ccc(CN3CCN(c4ccc([N+](=O)[O-])cc4)CC3)cc2)CC1,-74.3
